# In the supplement of paper PMC11219838:
# Tested on: Caenorhabditis elegans L1 (N2)
# Experiment: survival and reproduction score of C. elegans L1 (0: 0-10 living worms, 1: 11-20, 2: 21-50, 3: >50, 4: overgrown) (score 0-4); higher = more worms, less nematicidal, active = 1 or less; extreme values may be limits of the assay
# Settings: 60 µM; 6 days; temperature: 20 °C
# Method in brief: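 Synchronized C. elegans N2 L1s (about 20 per well) were grown in 96-well plates in liquid NGM with E. coli HB101 and compound at 60 µM final (0.6% v/v DMSO), shaken sealed at 200 rpm and 20 °C for 6 days. The ordinal score for survival and reproduction counted living worms per well under a dissection microscope. The scale ran 0 (0–10 worms) to 4 (overgrown, starved), averaged over two biological replicates.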
row,SMILES,survival and reproduction score
1,Brc1ccc(-c2noc(-c3ccc(Br)o3)n2)o1,0.5 (active)
2,Cc1cccc(-c2nnc(SCC(=O)Nc3ccc(Br)c(C)c3C)o2)c1,4 (inactive)
3,COc1ccc(-c2nnc(SCC(=O)Nc3ccc(Br)cc3C(C)C)o2)cc1,4 (inactive)
4,CCC(=O)Nc1ccccc1-c1nc(-c2cccnc2)no1,4 (inactive)
5,Cc1ccc(-c2nc(-c3ccc(C(F)(F)F)cc3)no2)cc1,0 (active)
6,COc1ccccc1-c1noc(-c2ccccc2)n1,4 (inactive)
7,Cc1cccc(-c2noc(-c3ccccc3Cl)n2)c1,4 (inactive)
8,COc1ccc(-c2noc(-c3cccc(C)c3)n2)cc1,0 (active)
9,COc1ccc(CCC(=O)Nc2ccc(-c3noc(COc4ccccc4C)n3)cc2)cc1,4 (inactive)
10,C=CCOc1ccc(-c2nc(-c3cccnc3)no2)cc1,0 (active)
11,Clc1ccc(OCc2nc(-c3ccncc3)no2)cc1,4 (inactive)
12,CCOc1nc(-c2ccc(C)cc2)ccc1-c1noc(-c2ccc(F)cc2)n1,2 (inactive)
13,Cc1cc(C)cc(OCc2nc(-c3cc(C)nc4ccccc34)no2)c1,4 (inactive)
14,COc1cccc(NC(=O)c2ccccc2-c2nc(-c3ccccc3Cl)no2)c1,4 (inactive)
15,O=C(CSc1nnc(-c2ccc(Cl)cc2Cl)o1)c1ccc2c(c1)OCCO2,4 (inactive)
16,COc1ccc(-c2nnc(SCC(=O)c3ccccc3)o2)cc1,4 (inactive)
17,c1ccc(-c2noc(C3COc4ccccc4O3)n2)cc1 (stereo not drawn),0 (active)
18,Cc1cccc(OCc2nc(-c3ccc(-n4cccc4)cc3)no2)c1,4 (inactive)
19,COc1ccc(CC(=O)Nc2ccc(-c3noc(-c4ccccc4Br)n3)cc2)cc1,4 (inactive)

row,SMILES,survival and reproduction score
1,COc1nc(-c2ccccc2)ccc1-c1noc(-c2ccccc2Cl)n1,4 (inactive)
2,Cc1cc(Br)ccc1OCc1nc(-c2ccccn2)no1,4 (inactive)
3,O=C(Nc1ccc(-c2noc(COc3ccccc3)n2)cc1)c1ccc(F)cc1,1 (active)
4,Cc1cccc(-c2noc(-c3ccccc3F)n2)c1,4 (inactive)
5,CCOc1cc(-c2nc(-c3ccccc3OC)no2)cc(OCC)c1OCC,4 (inactive)
6,O=C(c1ccccc1-c1nc(-c2ccccc2)no1)N1CCCCC1,4 (inactive)
7,Cc1c(C(=O)CSc2nnc(-c3ccccc3)o2)c2ccccc2n1C,4 (inactive)
8,c1cncc(-c2noc(COc3cccc4ccccc34)n2)c1,4 (inactive)
9,COc1ccc(Cl)cc1NC(=O)CSc1nnc(-c2ccc(C)cc2)o1,4 (inactive)
10,COc1ccc(-c2noc(COc3ccccc3)n2)cc1,0 (active)
11,CC(C)c1ccc(OCc2nc(-c3ccncc3)no2)c(Br)c1,4 (inactive)
12,CC(C)(C)C(=O)CSc1nnc(-c2ccc(Cl)cc2Cl)o1,4 (inactive)
13,O=C(CSc1nnc(-c2cccc(Br)c2)o1)NC1CCCCC1,4 (inactive)
14,Brc1ccc(-c2noc(-c3ccco3)n2)cc1,0 (active)
15,CCCCCSc1nnc(-c2ccc(Cl)cc2Cl)o1,2 (inactive)
16,CCCCc1ccc(-c2nc(-c3cccnc3)no2)cc1,0 (active)
17,Clc1cc(Br)ccc1OCc1nc(-c2cccnc2)no1,4 (inactive)
18,COc1nc(-c2ccccc2)ccc1-c1noc(-c2ccccc2C)n1,4 (inactive)
19,CC(=O)Nc1ccc(NC(=O)c2ccccc2-c2nc(-c3ccccc3Cl)no2)cc1,4 (inactive)
